# Screens: PubChem, National Center for Advancing Translational Sciences (NCATS)
# D1 potentiator = Potentiators of Human D1 Dopamine Receptor: qHTS | actives 0.036% (n = 360,000) | potentiation, % at 10 µM | D(1A) dopamine receptor (Homo sapiens), P21728 | AID 504651, 2011 | HEK293 TREx D1 cells, calcium flux, dopamine EC20 potentiation; in the data active = potentiation above about 30%; note: 0% is about no effect
# D3 antag = qHTS of D3 Dopamine Receptor Antagonist: qHTS | D3R cells, DiscoveRx beta-arrestin luminescence, antagonist mode; stronger effect = lower value | max response, negative = inhibition, % | actives 2.5% (n = 360,000) | AID 652054, 2013; in the data active = max response below about -50%; inconclusive = no clear call, values can overlap the other calls; note: % is set by controls: 0 for no effect and ±100 for the full control effect
# Target sequence (P35462 whole entry, looked up): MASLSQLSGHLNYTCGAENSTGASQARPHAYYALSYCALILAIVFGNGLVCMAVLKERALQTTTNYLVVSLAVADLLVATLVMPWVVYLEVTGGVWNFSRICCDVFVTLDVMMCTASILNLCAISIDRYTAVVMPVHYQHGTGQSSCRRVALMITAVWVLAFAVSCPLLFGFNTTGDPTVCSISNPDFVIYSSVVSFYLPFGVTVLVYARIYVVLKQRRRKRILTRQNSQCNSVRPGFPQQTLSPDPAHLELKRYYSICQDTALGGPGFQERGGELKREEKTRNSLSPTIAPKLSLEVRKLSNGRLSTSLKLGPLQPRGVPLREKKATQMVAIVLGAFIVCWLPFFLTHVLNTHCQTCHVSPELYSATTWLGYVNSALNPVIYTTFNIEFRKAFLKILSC
#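 Cells expressing the human receptor were seeded at 1500 cells/well, incubated overnight at 37 degrees C in 5% CO2, then exposed to library compounds with dopamine controls for 90 minutes at 37 degrees C before luminescent detection.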
# D3 ag = qHTS of D3 Dopamine Receptor Agonist: qHTS; D(3) dopamine receptor (Homo sapiens), P35462; D3R DiscoveRx beta-arrestin cells, luminescence, 90 min; max activation, %; actives 0.58% (n = 410,000); AID 652048, 2013; in the data active = max activation above about 30%; note: 0% is about no effect
#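 Agonist-mode cell screen: cells plated at 1500/well and incubated overnight at 37 °C, then exposed to library compounds for 90 min at 37 °C. Detection reagent was added for 30–60 min at room temperature, and luminescence was read.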
# D1 antag = Antagonist of Human D 1 Dopamine Receptor: qHTS; D(1A) dopamine receptor (Homo sapiens), P21728; HEK293 TREx D1 cells, calcium flux, dopamine EC80; stronger effect = lower value; activity change, negative = inhibition, % at 10 µM; actives 3.2% (n = 360,000); in the data active = activity change below about -30%; note: % is set by controls: 0 for no effect and ±100 for the full control effect
#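 Tetracycline-induced HEK293 Trex D1 cells, force-coupled to calcium, dye-loaded; compounds added and read 180 s, then EC80 dopamine added and calcium flux tracked kinetically another 180 s.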
# D1 ag = Allosteric Agonists of the Human D1 Dopamine Receptor: qHTS; D(1A) dopamine receptor (Homo sapiens), P21728; HEK293 T-REx D1 cells, calcium flux, agonist mode; activation, % at 2 µM; actives 1% (n = 360,000); in the data active = activation above about 30%; note: 0% is about no effect
#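 Agonism was scored from calcium flux recorded over 180 s (1 read/s) after pintool compound addition, following a 10-cycle baseline. Cells were inducible force-coupled HEK293 TREx D1, plated overnight at 30 C and loaded with no-wash calcium dye.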
# Numbers without * were called inactive; u = inconclusive; x = not tested or not shown. A selection: hits, their analogues and other compounds. The true share with any hit is near 6.1%.
SMILES,D1 potentiator,D3 antag,D3 ag,D1 antag,D1 ag
CC(=O)N1CCCc2cc(S(=O)(=O)N3CCCC(C(=O)NCc4ccc(C)cc4)C3)ccc21 (centres undefined),-10.7,4.2,-1.7,-29.0,16.3
CC1=C(C(=O)N2CCOCC2)CC(CC(=O)NCc2cccs2)C(=O)N1Cc1ccccc1 (centres undefined),x,7.7,5.8,x,x
C=CCc1ccccc1OCC(O)CN1CCN(c2ccc(OC)cc2)CC1 (centres undefined),-8.0,-82.0*,-4.2,-64.3*,4.6
Cc1cc2c(c(=O)n1Cc1cccnc1)C(c1cccs1)C(C#N)=C(N)O2 (centres undefined),4.0,-51.0*,-7.1,-13.5,3.7
CSCCC(C(=O)NC1CCCC1)n1c(C2CCCC2)nc2ccccc21 (centres undefined),x,2.3,-3.8,x,x
CCCCn1nc(-c2ccccc2)c2nc3ccccc3nc21,2.0,x,x,-8.4,50.8*
COC(=O)c1ccc(COn2nnc3ccccc32)cc1,-4.8,-3.9,6.3,-35.4*,3.9
CCN(CC)c1ccc(S(=O)(=O)N2CCOCC2)cc1NC(=O)Nc1ccccc1,x,-26.8,-2.1,x,x
CCc1nnc(NC(=O)CN2CCN(Cc3cccc(Cl)c3)CC2)s1,-2.2,-51.9*,-15.5,-4.2,2.3
Cc1ccc(/C=c2/sc3nnc(-c4ccccc4Cl)n3c2=O)o1,-3.1,0.0,-6.7,0.7,0.9
CC(=O)Nc1cccc(-c2csc(C(O)c3ccc(F)c(F)c3)n2)c1 (centres undefined),x,2.3,9.4,x,x
O=C(CN(Cc1ccc(Cl)cc1)C(=O)c1csnn1)NCc1ccc(F)cc1,-2.5,-10.0,8.7,-15.0,3.9
Cc1cccc(CCNC(=O)C2CCCN(S(=O)(=O)c3ccc4c(c3)oc(=O)n4C)C2)c1 (centres undefined),-3.1,x,4.2,-50.2*,-1.3
Cn1cnnc1SCC(=O)Nc1ccc(N2CCCCC2)cc1,-0.4,21.6,2.2,-13.5,1.3
C=CCN(c1ccccc1)S(=O)(=O)c1cccc(C(=O)Nc2nnc(SCC)s2)c1,-12.5,104.7,21.9,-85.4*,1.4
CC(Oc1ccc2ccccc2c1)C(=O)NNC(=O)Nc1ccccc1 (centres undefined),5.5,-20.4,-33.1,-37.1*,1.1
CC(=O)NCCNC(=O)C1(C)Cc2c(-c3ccc(C(N)=O)cc3)ccnc2O1 (centres undefined),x,22.2,4.1,x,x
CCN(CC)C(=O)c1n[nH]c(=O)c2ccccc12,-2.3,-95.6*,5.4,1.4,2.6
C[C@@H](C(=O)Nc1nc2ccc(F)cc2s1)N1C(=O)C2CC=CCC2C1=O (some centres undefined),0.5,9.0,1.8,-45.0*,0.5
COc1ccc(C(=O)COC(=O)c2nc3nccc(C)n3n2)cc1F,-7.0,15.0,1.0,-4.6,0.0
CNS(=O)(=O)c1cccc(C(=O)OCC(=O)/C=C2/N(C)c3ccccc3C2(C)C)c1,-5.7,17.9,1.3,-42.9*,18.4
FC(F)Sc1ccc(NC(=S)N2CCN(c3ccccn3)CC2)cc1,-6.1,1.8,5.1,-34.2*,11.2
NS(=O)(=O)c1ccc(N2N=C(c3ccccc3)CC2c2ccccc2Br)cc1 (centres undefined),x,37.0,7.5,x,x
CC(C)CC(c1nnnn1Cc1ccco1)N1CCN(C2CCCC2)CC1 (centres undefined),-1.1,-59.7*,0.6,-1.1,2.5
CN1CCN(C(=O)c2cccc(COc3cc(Cl)ccc3Cl)c2)CC1,-13.6,-6.6,-48.6,-42.9*,1.9
SMILES,D1 potentiator,D3 antag,D3 ag,D1 antag,D1 ag
Cc1ccc(C)c(NC(=O)COC(=O)CCNC(=O)c2ccco2)c1,x,1.6,2.7,-50.3*,0.5
CCNc1ccc(Br)cc(C(=O)/C=C/c2ccc(Cl)cc2Cl)c1=O,1.4,-77.5*,-4.1,-2.1,4.2
CC(=O)/C(N=Nc1cccc(C(F)(F)F)c1)=C(\C)O,0.8,11.5,8.9,-7.4,4.2
CCCOc1ccc(C(=O)NNC(=S)NC(=O)c2cc(-c3ccccc3)nc3ccccc23)cc1,0.1,-55.4*,-7.2,-17.9,16.8
Cc1cc(C)n(C(=O)CCCCCCCC(=O)n2nc(C)cc2C)n1,3.8,11.1,-5.8,-0.9,-1.3
CC(=O)c1c(C)[nH]c(C(=O)Nc2ccc(F)c(F)c2F)c1C,-0.9,-6.0,-4.4,10.3,10.3
Cc1ccc(S(=O)(=O)N2CCOCC2)cc1NC(=O)CN1C(=O)NC2(CCCC2)C1=O,x,5.7,-8.1,x,x
CC(Sc1nnc(C(C)Oc2ccc(F)cc2)o1)C(=O)NCc1ccc2c(c1)OCO2 (centres undefined),x,16.7,-0.1,x,x
O=C(Nc1cccc(Cl)c1)c1nc[nH]c1C(=O)Nc1ccccc1F,x,-16.8,-2.6,x,x
CCOc1ccc(Br)cc1S(=O)(=O)Nc1cccc(-c2ccc(OC)nn2)c1,-1.2,x,6.9,1.5,0.9
CC1CCC(NC(=O)Cn2c(=O)oc3ccccc32)CC1 (centres undefined),-1.4,-50.7*,-7.6,24.5,3.0
O=C1CC(Sc2nnnn2-c2ccccc2)C(=O)N1c1cccc(Cl)c1 (centres undefined),-6.5,-3.4,0.1,-8.3,8.2
COc1ccccc1CNC(=O)c1ccc2c(c1)N(Cc1cccc(C)c1)C(=O)c1ccccc1S2(=O)=O,-1.4,x,3.7,-6.3,5.3
Cc1ccc(S(=O)(=O)N(C)C)cc1NC(=O)C(C)N(C)CCOc1ccc(Cl)cc1 (centres undefined),x,-9.8,-5.4,-18.7,30.1*
Oc1c(C=NCc2ccncc2)sc2ccccc12,0.1,-100.5*,4.8,-7.8,4.5
CCOC(=O)c1c(C)[nH]c(C(=O)OCc2ccc(F)cc2)c1C,-2.1,28.5,7.1,13.6,12.2
